Compounds with a hit are over-represented: about 19% of the library has one in this group of screens.
HT1080-NT tox: qHTS for induction of synthetic lethality in tumor cells producing 2HG: qHTS for the HT-1080-NT fibrosarcoma cell line | 360,000 tested, 1.6% active | HT-1080-NT fibrosarcoma viability, CellTiter-Glo ATP luminescence, 48 h | Potency, µM (series often up to 46.1 µM), hits mostly cytotoxic;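 further: NT is the 2HG producing partner of a matched IDH1 knockdown line; nearly all actives have a fitted effect of over 55% in size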
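Compounds were tested in concentration-response format on HT-1080-NT cells for 48 hours at 37 degrees C. Cell viability came from CellTiter-Glo luminescence; curves were classified by r2, response magnitude and activity.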
DT40 TDP1 CPT: qHTS for Inhibitors of human tyrosyl-DNA phosphodiesterase 1 (TDP1): qHTS in cells in presence of CPT; chicken DT40 Tdp1-/-;hTDP1 cells + 20 nM CPT, ATP luminescence, 48 h; Potency, µM (doses to about 46.2 µM), usual class: inhibitors; 420,000 tested, 12% active; AID 686979, 2013; further: nearly all actives have a fitted effect of over 55% in size
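Chicken DT40 Tdp1-/- cells stably complemented with human TDP1 were seeded at 400 cells/well in medium containing 20 nM camptothecin, exposed to pin-transferred compounds, and grown at 37 °C for at least 48 hr. Viability was read as ATP luminescence.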
TDP1 cell noCPT: qHTS for Inhibitors of human tyrosyl-DNA phosphodiesterase 1 (TDP1): qHTS in cells in absence of CPT | DT40 Tdp1-/- hTDP1 cells, no CPT, ATP luminescence, 48 h | Potency, µM (titrated, usually from 46.2 µM), usual class: inhibitors | 420,000 tested, 15% active | AID 686978, 2013; further: nearly all actives have a fitted effect of over 55% in size
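Chicken DT40 Tdp1-/- cells stably complemented with human TDP1 were seeded at 400 cells/well with DMSO in place of 20 nM camptothecin. After compound pinning, cells grew at least 48 hr at 37 °C; viability read by CellTiter-Glo luminescence.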
IL-1B inflam inh: qHTS for Inhibitors of Inflammasome Signaling: IL-1-beta AlphaLISA Primary Screen; THP-1 LPS/ATP IL-1B secretion, AlphaLISA, 16 h; stronger effect = lower value; activity change, % at 57.5 µM; 360,000 tested, 4.7% active; in the data active means activity change below about -50%; inconclusive means mostly about -30% to -49%
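Secreted IL-1B measured by AlphaLISA bead assay after 16 h compound exposure of THP-1 cells; compounds (final up to 57.5 uM) added 1 h before LPS (250 ng/mL) and ATP (1.25 mM) stimulation; lower signal means less secretion.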
HT1080 IDH1KD tx: qHTS for induction of synthetic lethality in tumor cells producing 2HG: qHTS for the HT-1080-IDH1KD cell line; HT-1080 IDH1 knockdown viability, ATP luminescence, 48 h; Potency, µM (titrated, usually from 46.1 µM), most hits filed as cytotoxic; 360,000 tested, 2% active
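HT-1080-IDH1KD cells (IDH1 knocked down), 750/well in RPMI with 5% FBS, treated with compound 48 h at 37 degrees C. Viability by CellTiter-Glo luminescence, normalised to DMSO and no-cell wells; concentration-response curves classed.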
Large screens that a line does not name were inactive. Unless noted, the call rests on the fitted dose curve; in most records, active means well fitted curve in the direction sought with a large enough effect; inconclusive means small, poorly fitted or top-dose-only effect, or another doubt; inactive means no such curve, though single readings can be large; an effect the other way counts as inactive or inconclusive.

CC(c1ccccc1)N(CC(=O)NC1CCCCC1)S(=O)(=O)c1cccc(C(F)(F)F)c1 (centres undefined)	DT40 TDP1 CPT inconclusive, TDP1 cell noCPT 16.4µM, IL-1B inflam inh -62.3
CCOC(=O)c1ccc(NC(=O)CN2C(=O)NC3(CCCCCC3)C2=O)cc1	HT1080-NT tox inconclusive, DT40 TDP1 CPT inconclusive, TDP1 cell noCPT inconclusive, HT1080 IDH1KD tx inconclusive
COc1cccc2cc(C(=O)N3CCN(C(=O)c4ccco4)CC3)c(=O)oc12	none
COc1cccc(C(=O)N(Cc2nc(-c3cccc(C)c3)no2)C(C)C)c1OC	DT40 TDP1 CPT inconclusive, TDP1 cell noCPT 18µM
Cc1cc(C(=O)NC2CCCc3c2cnn3-c2ccc(C)c(C)c2)no1 (centres undefined)	DT40 TDP1 CPT 15µM, TDP1 cell noCPT inconclusive
Cc1cccc(C(=O)N2CCN(CCNC(=O)C(=O)Nc3ccc(F)cc3)CC2)c1	TDP1 cell noCPT inconclusive
O=C1CC(c2ccc(Cl)cc2)Sc2nc(-c3ccc(F)cc3)nn21 (centres undefined)	none (no result: HT1080-NT tox, IL-1B inflam inh, HT1080 IDH1KD tx)
O=C1/C(=C/c2ccncc2)SC(=S)N1C1CCS(=O)(=O)C1 (centres undefined)	HT1080-NT tox inconclusive, DT40 TDP1 CPT 5.8µM, TDP1 cell noCPT 8.2µM, IL-1B inflam inh -91.9
Oc1ccccc1N1CCN(c2ncnc3scc(-c4ccccc4)c23)CC1	HT1080-NT tox inconclusive, DT40 TDP1 CPT inconclusive, TDP1 cell noCPT 23.1µM, IL-1B inflam inh inconclusive, HT1080 IDH1KD tx inconclusive
CCN(CC)CCNC(=O)c1ccc(N2CCCCC2)c(NS(=O)(=O)c2ccc(C)cc2)c1	HT1080-NT tox inconclusive, DT40 TDP1 CPT 25.9µM, TDP1 cell noCPT 20.6µM, HT1080 IDH1KD tx inconclusive
COc1ccc(CNC(C)C23CC4CC(CC(C4)C2)C3)c(OC)c1OC (centres undefined)	DT40 TDP1 CPT inconclusive, TDP1 cell noCPT 15µM, IL-1B inflam inh inconclusive
COC(=O)[C@]12CCCCC=C1N(CCC1=CCCCC1)C(=O)[C@H](CC(=O)NCCCN1CCCC1=O)C2	DT40 TDP1 CPT inconclusive, TDP1 cell noCPT inconclusive, HT1080 IDH1KD tx inconclusive
COc1ccc(C[C@H]2CN3C(=NC[C@@H]3C(C)C)N2CCNC(=O)CCC2CCCCC2)cc1	DT40 TDP1 CPT 8.2µM, TDP1 cell noCPT 7.31µM, IL-1B inflam inh -55.6
CN(C1CCCCC1)S(=O)(=O)c1ccc2c(c1)c(=O)c(C(=O)NCc1ccc(Cl)cc1)cn2C	TDP1 cell noCPT inconclusive (no result: HT1080-NT tox, IL-1B inflam inh, HT1080 IDH1KD tx)
COc1ccccc1C(=O)NCCSc1c(C)[nH]c2ccccc12	DT40 TDP1 CPT 16µM, TDP1 cell noCPT 23µM (no result: HT1080-NT tox, IL-1B inflam inh, HT1080 IDH1KD tx)
Cc1csc(SCC(=O)c2c(N)n(CC(C)C)c(=O)n(C)c2=O)n1	DT40 TDP1 CPT 16µM, TDP1 cell noCPT 21µM
CC(C)C1Nc2ccc(C(=O)NCCCN3CCOCC3)cc2NC1=O (centres undefined)	none
CSc1nc(NCCN(C)C)c2sc3nc(-c4ccco4)c4c(c3c2n1)CCC4	DT40 TDP1 CPT 6.51µM, TDP1 cell noCPT 11.6µM, IL-1B inflam inh -101.1
COc1ccc(NC(=O)C2(C)Cc3c(-c4cccc(NC(C)=O)c4)ccnc3O2)cn1 (centres undefined)	HT1080-NT tox inconclusive, DT40 TDP1 CPT 0.731µM, TDP1 cell noCPT 1.46µM, HT1080 IDH1KD tx inconclusive
CCOC(=O)c1c(C)nc2sc3c(=O)n(-c4ccc(C(C)=O)cc4)nnc3c2c1-c1ccc(Cl)cc1	DT40 TDP1 CPT inconclusive, TDP1 cell noCPT 16µM
COc1ccc(Cc2nc3ccc(C(=O)NCCc4ccccn4)cc3o2)cc1OC	none
Cc1cc(-c2ccccc2)c2c(n1)sc1c(O)cc(=O)[nH]c12	none
COc1ccc2[nH]cc(/C=N/NS(=O)(=O)c3ccc(C)cc3)c2c1	HT1080-NT tox inconclusive, DT40 TDP1 CPT 15µM, TDP1 cell noCPT 13µM
Cc1ccc(C(=O)CSc2nc(C)cc(C)c2C(N)=O)cc1	HT1080-NT tox inconclusive, DT40 TDP1 CPT inconclusive, TDP1 cell noCPT inconclusive, IL-1B inflam inh -52.1, HT1080 IDH1KD tx inconclusive
COCCCn1c(SCC(=O)Nc2ccc(C(C)=O)cc2)nc2ccccc2c1=O	DT40 TDP1 CPT inconclusive, TDP1 cell noCPT 20.6µM
